An excerpt weighted towards active compounds, which were near 2.2% of everything screened.
PvdQ acylase = blocks Pseudomonas aeruginosa PvdQ acylase activity. purified PvdQ acylase, fluorescence plate reader. inhibition, % at 10 µM. actives 0.063% (n = 340,000). AID 488965; in the data active means inhibition above about 30%, passing the limit was not always enough; inconclusive means no clear call, values can overlap the other calls
DENV2 CPE = DENV2-induced cell death inhibition | DENV2-infected cells, cytopathic effect rescue, plate reader | CPE inhibition, % at 9.99 µM | actives 1.7% (n = 350,000); in the data active means CPE inhibition above about 20%, passing the limit was not always enough; inconclusive means no clear call, values can overlap the other calls; tested in BHK-21 cells
miR-122 sensor = blocks miR-122 activity in Huh7 sensor cells; Huh7 miR-122 Renilla luciferase sensor, 48 h; neutral wells = 0, positive control = 100; activation (reporter increase), % at 12.5 µM; actives 0.3% (n = 340,000);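 active means mean replicate activation score at least 90 and every replicate individually at or above 90; inconclusive means only one of the two criteria met; inactive means neither criterion met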;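 further: higher luciferase means less miR-122 activity so hits act as miR-122 inhibitors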
PGC1a acetyl inh = PGC1a acetylation modulation, inhibitor mode; AID 651687; actives 0.17% (n = 350,000); inhibition, % at 15.6 µM; U2OS PGC1a acetylation, AlphaScreen anti-acetyl-lysine; with virally co-expressed GCN5 acetyltransferase;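 active means every replicate shows inhibition of at least 40%; inconclusive means mean inhibition at least 40% but some replicate below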
Statin myotox sup = suppressors of simvastatin-induced myotoxicity in C2C12 myotubes | ATP luminescence, 48 h; scaled: DMSO 0, geranylgeraniol control 100 | rescue of ATP level, % at 7.49 µM | actives 0.78% (n = 330,000);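 active means mean ATP rescue above about 67%, or every replicate alone reaching that limit, limit read from the data, passing the limit was not always enough; inconclusive means no clear call, values can overlap the other calls; inactive means mean under the limit and some replicate under it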;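 further: myotubes were challenged with 10 µM simvastatin during compound exposure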
Each line names hits and unclear results; the compound was inactive in the other large screens; ! = a repeat was not active.

Nc1ncnc2c1ncn2[C@@H]1O[C@H](C(=O)N[C@@H](CCc2ccccc2)C(=O)O)[C@@H](O)[C@H]1O	DENV2 CPE 28 (no result: PvdQ acylase, miR-122 sensor, PGC1a acetyl inh, Statin myotox sup)
O=C(C1CCOCC1)N1CC(=O)N2[C@H](CO)[C@@H](c3ccc(C#CC4CCCC4)cc3)[C@@H]2C1	none (no result: PvdQ acylase, miR-122 sensor, Statin myotox sup)
O=C(C[C@H]1C[C@H]2c3cc(NS(=O)(=O)c4ccc(F)cc4)ccc3O[C@H]2[C@H](CO)O1)NC1CCCC1	none (no result: PvdQ acylase)
CCNC(=O)C[C@H]1CC[C@@H]2[C@H](COC[C@H](O)CN2Cc2ccc(Cl)c(Cl)c2)O1	DENV2 CPE 81.9 (no result: PvdQ acylase)
CCOC(=O)C1CCCN(c2c(N3CCN(C)CC3)c(=O)c2=O)C1 (stereo not given)	none
C[C@H]1CN([C@@H](C)CO)C(=O)Cc2cc(NC(=O)Nc3cccc4ccccc34)ccc2O[C@H]1CN(C)C(=O)NC1CCCCC1	none (no result: PvdQ acylase)
COc1ccc(N2CCN(C(=O)c3ccc(Br)o3)CC2)cc1	PvdQ acylase 42.5
CCOCCOC(=O)c1[nH]c2c(c1C)C(=O)CC(c1ccccc1)C2 (stereo not given)	none
O=C(NCC[C@@H]1CC[C@@H](NC(=O)c2cnccn2)[C@@H](CO)O1)Nc1ccc(Cl)cc1	DENV2 CPE inconclusive (no result: PvdQ acylase, miR-122 sensor)
CCn1c2ccccc2c2cc(N)ccc21	Statin myotox sup 108 (no result: DENV2 CPE)
Cc1cccc(NCCNc2cccc(C)c2)c1	Statin myotox sup 113 (no result: DENV2 CPE, miR-122 sensor)
COc1ccc(C(=O)N/N=C/c2ccc(OC(=O)c3cccs3)cc2)cc1	none (no result: miR-122 sensor, PGC1a acetyl inh, Statin myotox sup)
C[C@H]1CN([C@@H](C)CO)C(=O)c2cc(NS(=O)(=O)c3ccc(Cl)cc3)ccc2O[C@H]1CN(C)Cc1ccc(Cl)c(Cl)c1	none (no result: PvdQ acylase)
CN1C(=O)c2cc(NC(=O)Nc3ccccc3)ccc2OC[C@H]2O[C@@H](CC(=O)O)CC[C@H]21	none (no result: PvdQ acylase, DENV2 CPE, miR-122 sensor, PGC1a acetyl inh)
C[C@@H]1CN([C@H](C)CO)C(=O)c2cc(NC(=O)Nc3ccc(F)cc3)ccc2O[C@@H](C)CCCCO[C@@H]1CN(C)Cc1ccc2c(c1)OCO2	DENV2 CPE 23 (no result: PvdQ acylase)
C[C@H]1CN([C@@H](C)CO)C(=O)c2cccc(NC(=O)NC3CCCCC3)c2O[C@@H]1CN(C)CC1CCCCC1	DENV2 CPE 30 (no result: PvdQ acylase)
O=C1CN(C(=O)COC(=O)c2c(F)cccc2Cl)c2ccccc2N1	DENV2 CPE 25.7
C[C@H]1CN([C@@H](C)CO)C(=O)Cc2cc(NC(=O)Cc3ccccc3)ccc2O[C@H]1CN(C)C(=O)Nc1ccc2c(c1)OCO2	none (no result: PvdQ acylase)
CCc1sc(N2[C@H](C#N)[C@H](c3ccccc3-c3ccccc3)[C@H]2CO)nc1C	DENV2 CPE 76.5 (no result: PvdQ acylase, miR-122 sensor, Statin myotox sup)
C/C=C/c1ccccc1[C@@H]1[C@H](C#N)N(C(=O)Cc2ccccn2)[C@H]1CO	none (no result: PvdQ acylase, miR-122 sensor, Statin myotox sup)
CCC(=O)c1ccc(OC(=O)c2cccs2)cc1	PvdQ acylase 41 (no result: DENV2 CPE)
COCC(=O)N1[C@H](CO)[C@H]2c3ccccc3NC[C@H]21	DENV2 CPE 31.9 (no result: PvdQ acylase)
O=C(CCN1C(=O)/C(=C/c2ccco2)SC1=S)Nc1ccc(O)cc1C(=O)O	none
Nc1ccc(C#Cc2ccccc2)cc1	none (no result: DENV2 CPE)
CCC(=O)Nc1ccc2c(c1)C(=O)N(C)C[C@@H](OC)[C@H](C)CN(C(=O)c1cnccn1)[C@H](C)CO2	none (no result: PvdQ acylase, miR-122 sensor)
COc1ccc2c3c([nH]c2c1)[C@@H](CO)N(C(=O)c1cccnc1)CC31CCN(C(=O)c2cccnc2)CC1	none (no result: PvdQ acylase, miR-122 sensor, Statin myotox sup)
C[C@H]1CN([C@@H](C)CO)C(=O)c2cccc(NS(=O)(=O)c3ccc(F)cc3)c2O[C@@H]1CN(C)S(=O)(=O)c1cccs1	none (no result: PvdQ acylase)
C[C@@H]1CN([C@@H](C)CO)C(=O)CCCn2cc(nn2)CO[C@H]1CN(C)C(=O)Nc1cccc(F)c1	DENV2 CPE 87! (no result: PvdQ acylase)
CCCNC(=O)Cc1c(O)c2ccccc2[nH]c1=O	Statin myotox sup 108 (no result: DENV2 CPE)
CN1C(=O)c2cc(NC(=O)c3ccc4c(c3)OCO4)ccc2OC[C@H]2O[C@@H](CC(=O)O)CC[C@H]21	DENV2 CPE 68.9 (no result: PvdQ acylase)
C[C@@H]1CCCCO[C@H](CN(C)C(=O)c2ccccc2)[C@@H](C)CN([C@H](C)CO)C(=O)c2cc(NC(=O)Nc3ccc4c(c3)OCO4)ccc2O1	none (no result: PvdQ acylase, Statin myotox sup)
C[C@H](CO)N1C[C@H](C)[C@@H](CN(C)C(=O)Nc2ccccc2)Oc2ncc(C#CC3CCCC3)cc2C1=O	Statin myotox sup 78 (no result: PvdQ acylase)

Source: PubChem BioAssay (Broad Institute)
